Measured values published in PubChem BioAssay (EPA / NIEHS).
More than one record can exist for a structure, and the calls need not agree. Calls of active or inactive are those of the source. Rule for the calls: active = hit-call score of the fitted dose curve at least 0.9, where 1 is the maximum; inactive = score below 0.9.

Experiment: CCTE_Shafer_MEA_acute_synchrony_index: CCTE's Neural Acute Assay for Synchrony, Shafer Lab (AID 2284027);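 note: fitted for loss of signal so actives lower synchrony relative to DMSO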
Method: CCTE_Shafer_MEA_acute assay is conducted using Axion Biosystems 48 well microelectrode array (MEA) plates and Maestro recording system. Each well of the MEA plate contains a grid of 16 microelectrodes embedded in the culture surface. Electrically active cells, such as neurons, can be cultured over the electrodes, and electrical activity in these cells can be recorded extracellularly. The spontaneous firing of neurons is captured from each electrode on a microsecond timescale providing both temporally and spatially precise data. […] The CCTE_Shafer_MEA_acute assay uses primary cultures of rat cortical neurons. As these cultures mature over time, neural networks develop functional activity and form cohesive networks in which electrical activity can be highly coordinated. Baseline 40-minute recordings are made on days post-plating 13 or 15, followed by a secondary 40-minute recording after chemical exposure.CCTE_Shafer_MEA_acute_synchrony_index is a component of the CCTE_Shafer_MEA_acute assay. It measures the synchrony of the neural network as a unitless measure between 0 (low synchrony) to 1 (high synchrony) during a recording in a microelectrode array (MEA) using Axion Biosystems Maestro 768 channel amplifier with the AxIS adaptive spike detector. The recordings before and after chemical treatment are used to calculate a percent change in the synchrony index in each well.Data from the assay component CCTE_Shafer_MEA_acute_synchrony_index was analyzed into 1 assay endpoint. This assay endpoint, CCTE_Shafer_MEA_acute_synchrony_index, was analyzed in the negative analysis fitting direction relative to DMSO as the negative control and baseline of activity. Using a type of functional reporter, gain or loss-of-signal activity can be used to understand electrical activity.
Spontaneous activity in the cortical cultures was recorded using an Axion Biosystems Maestro 768 channel amplifier and Axion Integrated Studios (AxIS) v1.8 (or later) software. The amplifier recorded from all channels simultaneously (gain = 1200 x; sampling rate = 12.5 kHz/channel): raw signals were filtered with a Butterworth band-pass filter (300-5000 Hz), which filters out slower local field potentials leaving only fast potentials, i.e., "spikes", arising from extracellular currents associated with action potentials (Pine 2006; Wheeler and Nam 2011). On-line spike detection of filtered signals was conducted with the AxIS adaptive spike detector, using a threshold of 8x the root mean squared (rms) noise on each channel. Any electrodes with rms noise levels greater than 5 uV were grounded (e.g., no data were recorded). Once grounded, an electrode was grounded for the duration of the experiment. All recordings were conducted at 37 C. Wells were deemed usable if on the day of the exposure >/= 10 electrodes were active (defined as >/= 5 spikes/min). On DIV 13 or 15, a minimum of three wells from one cortical culture preparation were treated with each compound (0.03-40 uM). Prior to recording baseline activity, each mwMEA plate was placed in the Maestro at 37 C and allowed to sit for 20 min while firing rates stabilized. Baseline activity (40 min) was recorded before the addition of each compound. An additional 40 min of spontaneous activity was recorded in the presence of each compound. Changes in network parameters relative to baseline were assessed following compound treatment.

Compound | outcome | AC50
CCn1cc(C(=O)O)c(=O)c2ccc(C)nc21 | inactive | –
N[C@@H](CCC(=O)O)C(=O)O | inactive | –
CC(C)(CO)CO | inactive | –
CC/C(=C(\c1ccccc1)c1ccc(OCCN(C)C)cc1)c1ccccc1 | inactive | 14.8 µM (active)
CC(=O)c1ccc(C)cc1 | inactive | –
CCCO[Si](OCCC)(OCCC)OCCC | inactive | –
CCCCN(CCO)CCO | inactive | –
c1ccc(OCCOc2ccccc2)cc1 | inactive | –
CCCCOCCOCCO | inactive | –
O=C(c1ccc(OCCN2CCCCC2)cc1)c1c(-c2ccc(O)cc2)sc2cc(O)ccc12 | – | 36.8 µM (active)
CC(C)CCCC(C)(C)O | inactive | –
